# Assay results taken from PubChem BioAssay AID583 (Sanford-Burnham Center for Chemical Genomics, 2007).
# Where “and” joins values, the source holds several entries; their conditions need not be identical. Equal entries are not always repeated. About 80 (0.06%) of roughly 140,000 compounds were called active. Rule as the data show it: active = displacement above about 50%; inactive = the rest. The entries come from a sample that favours actives as a whole.
# Target: Heat shock 70 kDa protein 1A (Homo sapiens) (UniProt P0DMV8)
# Sequence (P0DMV8 whole entry, looked up): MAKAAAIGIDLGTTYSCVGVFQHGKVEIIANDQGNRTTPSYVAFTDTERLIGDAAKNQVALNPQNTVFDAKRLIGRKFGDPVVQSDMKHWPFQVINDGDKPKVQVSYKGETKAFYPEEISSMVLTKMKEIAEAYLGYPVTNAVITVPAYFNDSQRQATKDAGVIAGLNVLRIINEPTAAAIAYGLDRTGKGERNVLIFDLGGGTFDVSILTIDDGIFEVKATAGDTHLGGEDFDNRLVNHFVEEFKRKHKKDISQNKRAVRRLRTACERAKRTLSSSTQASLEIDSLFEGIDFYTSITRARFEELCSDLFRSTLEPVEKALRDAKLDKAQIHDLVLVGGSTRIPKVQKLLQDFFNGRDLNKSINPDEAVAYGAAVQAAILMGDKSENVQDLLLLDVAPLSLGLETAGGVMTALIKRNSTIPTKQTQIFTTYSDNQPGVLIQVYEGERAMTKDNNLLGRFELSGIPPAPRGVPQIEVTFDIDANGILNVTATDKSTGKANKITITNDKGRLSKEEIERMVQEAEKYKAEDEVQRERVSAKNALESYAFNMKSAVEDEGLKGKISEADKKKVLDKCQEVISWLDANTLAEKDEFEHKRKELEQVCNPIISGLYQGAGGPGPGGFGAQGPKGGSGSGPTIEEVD
# Assay: small molecules displacing fluorescent ligand from Hsp70 – biochemical, fluorescence polarization, primary screen (AID 583);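 also: plate controls were vehicle for no effect and reference ligand for full effect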
# Conditions: Hsp70 fluorescence polarization probe displacement, mP; at 20 µM; hits give high values
row,Compound,displacement
1,CCOc1ccc(N2C(=O)NC(=O)/C(=C\c3ccc(C)o3)C2=O)cc1,-5.2% (inactive)
2,CCOc1ccc(N2C(=O)/C(=C/c3ccc(C)cc3)C(=O)NC2=S)cc1,-3.1% (inactive)
3,O=C1NC(=O)N(c2ccccc2)C(=O)/C1=C/c1ccoc1,-9.7% (inactive)
4,CCOC(=O)N1CCN(C(C)C(=O)c2c[nH]c3ccccc23)CC1 (stereo unspecified),-0.3% (inactive)
5,O=C1CN=C(c2cccs2)c2c(sc3c2CCCC3)N1,0.2% (inactive)
6,CN1C(=O)NC(=O)/C(=C/c2ccc(I)o2)C1=O,9.4% (inactive)
7,O=C1NC(=S)N(c2ccccc2F)C(=O)C1=Cc1ccco1,96.8% (active)
8,CCC(=O)N1N=C2C3CCN(CC3)C2C1c1ccc([N+](=O)[O-])cc1 (stereo unspecified),-5.5% (inactive)
9,Cn1cccc1/C=C1/C(=O)NC(=S)N(c2ccc(Cl)cc2)C1=O,36.4% (inactive)
10,CCN1C(=O)/C(=C/c2cccn2C)C(=O)NC1=S,72.7% (active)
11,C=CCN1C(=O)/C(=C\c2cccs2)C(=O)NC1=S,2.1% (inactive)
12,CCN1C(=O)/C(=C/c2ccoc2)C(=O)NC1=S,73.6% (active)
13,CCOc1ccc(N2C(=O)/C(=C/c3ccc(Br)o3)C(=O)NC2=S)cc1,84.5% (active)
14,COC(=O)C[C@]1(C(=O)OC)CN(C#N)N(c2ccc(Cl)cc2)C12c1ccccc1-c1ccccc12,10.7% (inactive)
15,O=C1NC(=S)N(c2cccc(Br)c2)C(=O)/C1=C/C=C/c1ccccc1,-13.2% (inactive)
16,c1ccc(CN2CCN(C3CCCCC3)CC2)cc1,-0.7% (inactive)
17,CN1C(=O)C(=Cc2cccn2-c2cccc([N+](=O)[O-])c2)C(=O)N(C)C1=O,-8.6% (inactive)
18,CCC(C)N=Cc1c(O)n(-c2ccccc2)c(=O)[nH]c1=O (stereo unspecified),-0.1% (inactive)
19,CCOc1ccc(N2C(=O)/C(=C/c3ccco3)C(=O)NC2=S)cc1,92% (active)
20,O=C1NC(=S)N(c2ccc(F)cc2)C(=O)/C1=C/c1ccc(Br)o1,68.7% (active)
21,Cc1cccnc1NC1=NCC(C)S1 (stereo unspecified),3.9% (inactive)
22,CN1C(=O)NC(=O)/C(=C/c2ccc(Br)o2)C1=O,2.1% (inactive)
23,CC(C)C12CN3CCN(CC(C3)C1O)C2 (stereo unspecified),5.4% (inactive) and 5.3% (inactive)
24,CCOc1ccc2ccccc2c1/C=C1\C(=O)NC(=S)N(c2ccccc2)C1=O,3.3% (inactive)
25,CCOc1ccc(N2C(=O)/C(=C/c3cc(Cl)ccc3O)C(=O)NC2=S)cc1,0.9% (inactive)
26,O=C1NC(=S)N(c2cccc(Cl)c2)C(=O)/C1=C/c1ccc(Cl)cc1,-2.1% (inactive)
